Source: PubChem BioAssay (EPA / NIEHS)
Records with an inconclusive call do not appear. Activity calls are given as the source filed them. The calls were made as follows: active = hit-call score of the fitted dose curve at least 0.9, where 1 is the maximum; inconclusive = response in the unintended direction; inactive = score below 0.9.

target: D(1A) dopamine receptor (Homo sapiens) (UniProt P21728); test: NVS_GPCR_hDRD1: NovaScreen (NVS) G Protein-Coupled Receptor Assay for human Dopamine Receptor D1 (DRD1) (AID 2283269)
Sequence (P21728 whole entry, looked up): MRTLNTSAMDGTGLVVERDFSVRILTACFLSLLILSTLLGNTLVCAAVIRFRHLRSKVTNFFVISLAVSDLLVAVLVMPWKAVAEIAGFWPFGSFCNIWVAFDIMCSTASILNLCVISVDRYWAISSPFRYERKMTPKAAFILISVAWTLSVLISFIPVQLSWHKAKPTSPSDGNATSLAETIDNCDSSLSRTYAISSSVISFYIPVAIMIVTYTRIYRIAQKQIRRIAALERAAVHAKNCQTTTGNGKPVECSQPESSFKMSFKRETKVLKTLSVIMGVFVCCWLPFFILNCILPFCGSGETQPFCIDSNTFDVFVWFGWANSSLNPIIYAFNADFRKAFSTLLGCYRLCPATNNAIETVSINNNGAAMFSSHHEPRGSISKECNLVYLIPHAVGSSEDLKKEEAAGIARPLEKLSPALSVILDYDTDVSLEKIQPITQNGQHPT
Description: NVS_GPCR_hDRD1 is a biochemical, single-readout assay that uses extracted gene-proteins from HEK293 in a cell-free assay. Measurements were taken 1 hour after chemical dosing in a 96-well plate.NVS_GPCR_hDRD1 is one of one assay component(s) measured or calculated from the NVS_GPCR_hDRD1 assay. It is designed to make measurements of radioligand binding, a form of binding reporter, as detected with scintillation counting signals by Filter-based radiodetection technology.Data from the assay component NVS_GPCR_hDRD1 was analyzed into 1 assay endpoint. This assay endpoint, NVS_GPCR_hDRD1, was analyzed in the positive analysis fitting direction relative to DMSO as the negative control and baseline of activity. Using a type of binding reporter, loss-of-signal activity can be used to understand changes in the binding as they relate to the gene DRD1. Furthermore, this assay endpoint can be referred to as a primary readout, because the performed assay has only produced 1 assay endpoint. To generalize the intended target to other relatable targets, this assay endpoint is annotated to the gpcr intended target family, where the subfamily is rhodopsin-like receptor.
Binding assays used specific radioligands (tritiated, iodinated) with non-radioactive competitive displacement ligands in agonist or antagonist protocols (as indicated) and various reference compounds and inhibitors to titrate specific binding to receptors and transporters. Most enzyme assays (CYPs, kinases, phosphatases, proteases, HDACs) used recombinant protein and specific substrates (fluorescence mostly, some colorimetric and radioactive) and inhibitors, followed by a biochemical separation of substrate and product. All assays for the biochemical HTS were initially run in duplicate at a single concentration (10 uM for CYP450 assays and 25 uM for all others). […] Each assay was run with positive and negative controls, and concurrent controls on every plate. The follow-up (secondary) screen tested active chemical-pairs in concentration series, as well as a few additional assays not tested in the primary screen, some selected negative inactives, and several cases re-run in the concentration series for confirmatory purposes.

| Structure (SMILES) | outcome | AC50 |
| --- | --- | --- |
| [Cl][Sc]([Cl])[Cl] | inactive |  |
| Oc1ccc(/C=C/c2cc(O)cc(O)c2)cc1 |  | 25 µM (active) |
| C=C(C)C(=O)OCCCCCCCCCCCC | inactive |  |
| COC(=O)C=Cc1ccccc1 | inactive |  |
| CC(c1cc(C(C)(C)C)cc(C(C)(C)C)c1O)c1cc(C(C)(C)C)cc(C(C)(C)C)c1O | inactive |  |
| Cc1cc(C)c(C=O)c(C)c1 | inactive |  |
| Cc1cc(C)n(CO)n1 | inactive |  |
| CC(C)CCOCc1ccccc1 | inactive |  |
| CCCCCCCCCCCCCc1ccccc1 | inactive |  |
| CC/C=C\C/C=C\C/C=C\CCCCCCCC(=O)OC |  | 14 µM (active) |
| CCC(C)C(=O)OC (stereo unspecified) |  | 18.1 µM (active) |
